Data: PubChem BioAssay AID540358 (NMMLSC, 2011)
Out of some 1,100 compounds screened, about 260 (24%) were called active. A selection follows. Values without a mark were called inactive.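 How the source made its calls: active means surface receptor percent response at or below 58%, roughly 3 SD from nonfluorescent compounds; inactive means the rest.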

Each compound was assayed against Beta-2 adrenergic receptor (Homo sapiens) (UniProt P07550) (assay: beta2AR agonists via receptor internalization, confirmation, cell-based, FAP fluorogen, flow cytometry, single point, cherry pick 1 (AID 540358)). Settings: Am2.2-beta2AR cells, at 10 µM, active compounds read low.
Chain of Beta-2 adrenergic receptor (Homo sapiens) (P07550 whole entry, looked up): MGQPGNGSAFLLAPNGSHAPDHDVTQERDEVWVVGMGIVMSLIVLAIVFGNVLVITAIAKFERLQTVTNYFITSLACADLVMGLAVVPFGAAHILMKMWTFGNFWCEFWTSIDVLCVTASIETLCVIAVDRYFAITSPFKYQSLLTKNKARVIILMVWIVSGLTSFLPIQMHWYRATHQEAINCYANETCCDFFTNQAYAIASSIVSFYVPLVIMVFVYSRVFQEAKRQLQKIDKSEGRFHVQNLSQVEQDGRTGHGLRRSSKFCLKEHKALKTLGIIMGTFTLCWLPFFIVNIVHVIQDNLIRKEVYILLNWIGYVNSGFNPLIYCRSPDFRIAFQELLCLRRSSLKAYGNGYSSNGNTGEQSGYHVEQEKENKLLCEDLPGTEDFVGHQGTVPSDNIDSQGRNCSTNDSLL

Structure (SMILES)	percent response (surface receptor)
CC(Cc1ccccc1)NCCC(c1ccccc1)c1ccccc1 (stereo not drawn)	105%
O=C1NC(=O)C(CCc2ccccn2)(Cc2cccc(Cl)c2Cl)C(=O)N1c1ccc(Br)cc1 (stereo not drawn)	91.2%
CCC(=O)c1ccc(OCC(=O)N2CCN(CC(=O)Nc3ccc(C)cc3)CC2)cc1	10.7% (active)
